Compound activity: PubChem BioAssay, National Center for Advancing Translational Sciences (NCATS)
A selection: hits, their analogues and other compounds. The true share with any hit is near 3%.
JMJD2E inh = JMJD2E (human) inhibition; AID 2147; Potency, µM (titrated, usually from 57.1 µM), without a hit: top-dose activity change, negative = inhibition, most hits filed as inhibitors; B2RXH2; JMJD2E catalytic domain, FDH-coupled NADH fluorescence (FDH is formaldehyde dehydrogenase); 230,000 tested, 1.6% active; active = well fitted inhibition curve with a large enough effect, not every such curve was filed as active; inconclusive = small, poorly fitted or top-dose-only effect, or another doubt; inactive = no such curve, though single readings can be large or run the other way;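 note: potency is the fitted concentration of half-maximal effect; 0% = wells with enzyme and -100% = buffer wells without enzyme; nearly all actives have a fitted effect of over 50% in size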
Target sequence (B2RXH2 1-337 limits assumed): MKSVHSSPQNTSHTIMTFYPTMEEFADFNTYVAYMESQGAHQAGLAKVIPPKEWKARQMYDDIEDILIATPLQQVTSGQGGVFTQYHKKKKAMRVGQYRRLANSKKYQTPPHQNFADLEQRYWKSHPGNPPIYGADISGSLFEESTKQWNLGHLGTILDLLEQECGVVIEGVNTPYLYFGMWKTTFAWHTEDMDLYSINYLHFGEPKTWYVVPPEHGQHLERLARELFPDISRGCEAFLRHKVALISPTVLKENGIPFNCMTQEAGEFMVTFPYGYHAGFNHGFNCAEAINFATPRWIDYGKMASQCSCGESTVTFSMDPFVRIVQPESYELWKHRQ
Tau fibril FP = inhibitors of human tau fibril formation; P10636; K18 P301L tau heparin fibrillization, Alexa594 FP, 6 h; Potency, µM (doses to about 57.7 µM), without a hit: at the top dose activity, negative = inhibition, hits mostly inhibitors; 280,000 tested, 0.39% active; AID 1468; note: potency is the fitted concentration of half-maximal effect; nearly all actives have a fitted effect of over 55% in size
Target sequence (P10636 561-689 P618L limits assumed): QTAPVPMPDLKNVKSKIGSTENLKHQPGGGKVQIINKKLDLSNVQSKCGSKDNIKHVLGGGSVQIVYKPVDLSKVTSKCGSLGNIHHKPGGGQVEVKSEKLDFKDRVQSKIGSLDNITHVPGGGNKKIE
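Compound effects on tau fibrillization are measured by Alexa 594 fluorescence polarization (ex 555, em 632 nm). K18 P301L tau is used at 15 uM with 0.24 uM labeled tracer, and 20 uM heparin induces aggregation over 6 hr at 37 C.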
Tau ThT inhib = blocks human tau fibril formation measured by thioflavin T; AID 1460; recombinant tau K18 P301L, heparin-induced fibrillization, ThT fluorescence; 270,000 tested, 2.1% active; P10636; Potency, µM (titrated, usually from 57.4 µM), without a hit: top-dose activity, negative = inhibition, hits mostly inhibitors; note: potency is the fitted concentration of half-maximal effect; nearly all actives have a fitted effect of over 55% in size
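Recombinant human tau K18 fragment […] carrying P301L, 15 uM unlabeled plus 0.24 uM Alexa 594-labeled, was fibrillized with 20 uM heparin in 100 mM sodium acetate pH 7 for 6 hr at 37 C; 30 uM ThT fluorescence read after 1 hr.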
Tau fluor counter = counter-screen for tau fibril formation inhibitors. tau K18 P301L (four-repeat tau fragment) Alexa594 fluorescence, heparin fibrillization. Potency, µM (top dose mostly 57.7 µM), without a hit: at the highest dose activity change, negative = decrease. 280,000 tested, 0.93% active; note: potency is the fitted concentration of half-maximal effect; nearly all actives have a fitted effect of over 55% in size
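Human K18 P301L tau (15 uM unlabeled plus 0.24 uM Alexa 594-labeled, final) in 100 mM sodium acetate pH 7 was mixed with compound and 20 uM heparin and incubated 6 hr at 37 C.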
FBPA coupling cs = inhibits coupling enzyme system, counter-screen for aldolase hits; 290,000 tested, 0.67% active; AID 2472; activity change, negative = inhibition, % at 58.2 µM, hits read low; coupling enzyme system counterscreen, AmpLite Red fluorescence; in the data active = activity change below about -30%
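Final compound at 57.5 uM, incubated 10 min at RT with coupling enzyme reagent (glyceraldehyde-3-phosphate), then 20 min with substrate and AmpLite Red detection. Fluorescence read at 525/598 nm; tests interference with the coupling assay, not aldolase inhibition.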
* = called active by the depositor; ? = inconclusive; . = not tested or not shown; ! = a repeat was not active; [ ] = another dose, or the depositor's remark. Unless noted, calls come from the whole dose curve; as a rule, active = well fitted curve in the direction sought with a large enough effect; inconclusive = small, poorly fitted or top-dose-only effect, or another doubt; inactive = no such curve, though single readings can be large; an effect the other way counts as inactive or inconclusive. Unless noted, % is set by controls: 0 for no effect and ±100 for the full control effect.

SMILES	JMJD2E inh	Tau fibril FP	Tau ThT inhib	Tau fluor counter	FBPA coupling cs
O=C(/C=C/c1ccc(O)c(O)c1)O[C@H]1C[C@@](O)(C(=O)O)CC(O)C1O (some centres not stated)	16µM*	-8%	-13%	-12%	-4
CC12CCC(C(=O)N/N=C/c3ccc(O)cc3O)(OC1=O)C2(C)C (configuration not stated)	25µM*	-3%	-13%	-17%	1
CC(C)(C)OC(=O)C1=NOC2(C=CC(=O)C=C2)C1	-11%	?	13µM*	-11%	3
CCN(CC)CCNC(=O)c1cn(-c2ccccc2)nc1-c1cccs1	-23%	-15%	-2%	-21%	0
COc1cc2c(C#N)c(N3CCN(C)CC3)nc(N)c2c(N)n1	?	9%	-8%	-4%	-13
O=C(/C=C/c1ccc(Br)cc1)NC(=O)c1ccccc1O	-23%	11%	?	-20%	5
CC(=O)N(\C=C/C=C/C=C1\Sc2ccccc2C1=O)c1ccccc1	14µM*	?	6.3µM*	?	-6
CCOc1cc(/C=C2\C(=O)N(c3nc(-c4ccc(Br)cc4)cs3)N=C2c2ccccc2)ccc1O	-9%	?	11µM*	?	2
Cc1ccc(-c2cc(C(=O)N/N=C/c3c[nH]c4ccccc34)[nH]n2)cc1	?	?	?	16µM*[quencher]	-1
CCN(CC)CCC[C@H](C)Nc1c2ccc(Cl)cc2nc2ccc(OC)cc12	?	.	.	.	-2
CCOc1c(Cl)cc(Cl)cc1CNCCSc1nnnn1C	.	0%	-11%	-14%	.
N#Cc1c(NC(=O)C2CC(c3ccccc3Cl)=NO2)sc2c1CCC2 (configuration not stated)	3%	-2%	-13%	-22%	1
O=C(CSC(=S)N1CCCC1)c1cc(Br)cc(Br)c1O	?	6%	?	14%	-14
CN(C)c1ccc(-c2nccc(NCCN3CCOCC3)n2)cc1	?	4%	?	-11%	-1
Cc1nn(S(=O)(=O)c2ccc(F)cc2)c(C)c1S(=O)(=O)N1CCCCCC1	.	1%	5%	7%	.
COc1cccc(NC(=O)C2CCCN2S(=O)(=O)c2ccc3nc(-c4ccccc4)[nH]c3c2)c1 (configuration not stated)	.	-15%	-11%	-11%	.
Cc1cccc(C2CN(C)CCc3c2cc(O)c(O)c3Cl)c1 (configuration not stated)	13µM*	-7%	?	-23%	.
COC(=O)c1c(C)[nH]c(-c2csc(N)n2)c1C	-22%	-13%	25µM*	?	-3
COc1ccc(/C=N/NC(=O)c2cc(-c3ccccc3)nc3ccccc23)c(C(=O)O)c1OC	.	.	.	.	23
CN1CC=C2C(C#N)=C(N)C(C#N)(C#N)[C@H](c3ccoc3)[C@H]2C1	?	?	22µM*	?	-31*
CC(C)CCNS(=O)(=O)c1ccc(N2CCCCS2(=O)=O)cc1	.	-5%	2%	2%	.
COc1ccc(C(CNC(=O)c2oc3ccc(C)cc3c2C)N2CCOCC2)cc1 (configuration not stated)	.	11%	-17%	-10%	.
COc1ccc2cc(C#N)c(=O)oc2c1	.	.	.	.	-2
O=C(Oc1cccc2c(O)cccc12)c1ccccc1	-6%	11%	?	13µM*[quencher]	-2
Cc1noc(/C=C/c2ccccc2F)c1S(=O)(=O)N1CCC(C(=O)N(C)Cc2ccco2)CC1	.	0%	5%	0%	.
SMILES	JMJD2E inh	Tau fibril FP	Tau ThT inhib	Tau fluor counter	FBPA coupling cs
Cc1ccc(OCC(=O)Nc2c(C(=O)c3ccc(Cl)cc3)oc3ccccc23)cc1C	.	2%	1%	-7%	.
CCOc1ccc(C(=O)NC(=S)Nc2ccc(N3CCCCC3)cc2)cc1[N+](=O)[O-]	10%	17%	3.5µM*	?	1
CCN1CCN(C(c2ccc(C(F)(F)F)cc2)c2ccc3cccnc3c2O)CC1 (configuration not stated)	.	.	.	.	1
CCCC(=O)N1CCN(c2ccc(NC(=O)c3ccc([N+](=O)[O-])o3)cc2Cl)CC1	-9%	?	13µM*	-27%	-9
CCn1c(C)c(/C=N/Nc2nc3ccccc3s2)c2ccccc21	?	1%	7.1µM*	7.1µM*[quencher]	.
CNC(=O)c1c(N)sc2c1CCCCC2	?	?	18µM*	-29%	-10
COC/C=C/C1=CC2=CC(=O)C(C)(OC(=O)c3cnc4ccccc4n3)C(=O)C2=CN1c1ccccc1 (configuration not stated)	0%[11.4 µM]	?	13µM*!	?	0
CC(C)c1ccc(NC(=O)c2ccc(F)c(S(=O)(=O)N3CCCC3)c2)cc1	.	-11%	?	-9%	.
C=CCn1c(O)c(N=NC(=O)CNC(=O)/C=C/c2ccc(OC)cc2)c2ccccc21	3%	-14%	13µM*	-24%	7
CCN(CC)c1ccc(/C=C2/SC(=O)N(C(C)C)C2=O)o1	-15%	-3%	18µM*	-18%	-38*
O=C1c2ccccc2C(=O)C12OC2c1ccc(Cl)cc1 (configuration not stated)	?	?	3.2µM*	-20%	-22
COc1ccc(N(CC(=O)N2CCc3ccccc3C2)S(=O)(=O)c2ccc(C)cc2)cc1Cl	.	-10%	-4%	-18%	.
CCC(C)NC(=O)Cn1ncc2c(C)n(Cc3ccc(F)cc3)c(C)c2c1=O (configuration not stated)	.	-3%	-6%	-6%	.
Oc1cc2c(c(Cl)c1O)CCNC[C@H]2c1ccccc1	13µM*	-7%	?	-18%	-6
Cc1ccc(OCC(=O)Nc2ccc3nc(SCC(=O)N4CCCC4)sc3c2)cc1C	.	-5%	?	-22%	.
CCOc1ccc(NC(=O)N2CCN(C(=O)c3nsc4ccccc34)CC2)cc1	.	3%	?	-12%	.
Cc1ccc(-c2nc3ccc(C(=O)O)cc3nc2-c2ccc(C)cc2)cc1	?	-2%	?	-8%	.
COc1ccccc1/C=C/C1=NC(=C\C=C/c2ccccc2)/C(=O)O1	0%	-7%	11µM*	-10%	9
COc1ccc2oc(=O)c(-c3nc(C)cs3)cc2c1	?	-12%	?	-15%	-2
COC(=O)c1ccc(OC)c(CN2CCCN(Cc3ccc(F)cc3)S2(=O)=O)c1	.	.	.	.	-31*
